The whole screen tested about 20,000 compounds, of which about 85 (0.4%) were called active.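 Rule for the calls: active = cell survival signal 2 SD away from solvent-only control wells, confirmed on one or two retests; inactive = the rest.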 The full list was thinned out, with actives kept by preference.
Assay: compounds reducing fatty acid uptake into lipids – ZR-82 cells, Enamine library, screen 3, primary screen (AID 1347385);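 note: 3 h compound exposure then viability read about one day after UV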
Settings: ZR-82 CHO cells, pyrene fatty acid UV survival, CellTiter Blue, peroxisome-deficient CHO-K1 mutant line, plus DGAT-1, DGAT-2 and ACAT inhibitors; at 10 µM unless noted
With `CCOC(=O)c1c(C)[nH]c(C(=O)Cn2ncc(Cl)c(Cl)c2=O)c1C` the outcome was “inactive”.
With `Cc1cc(C(=O)Cn2cnc3c2c(=O)n(C)c(=O)n3C)c(C)n1CCC1=CCCCC1` the outcome was “inactive”.
With `COC(=O)c1cc(C(O)(C(F)(F)F)C(F)(F)F)c(N=CN(C)C)s1` the outcome was “inactive”.
For `O=S(=O)(c1ccc(F)cc1F)N1c2cccc3cccc(c23)S1(=O)=O`, the outcome was “inactive”.
With `CC(C)CC(C(=O)NNC(=O)c1ccco1)N1C(=O)C2CC=CCC2C1=O` (configuration not stated) the outcome was “inactive”.
With `CCCCn1c(N)c(N(CC)C(=O)/C=C/c2ccco2)c(=O)[nH]c1=O` the outcome was “inactive”.
In the case of `Cc1cc(C=C2Sc3ccccc3N2C)cc(C)[n+]1CCCn1ccnc1`, the outcome is reported as “inactive”.
With `O=[N+]([O-])c1ccc(N=P(c2cccc3ccccc23)(c2cccc3ccccc23)N2CCOCC2)c(Br)c1` the outcome was “inactive”.
In the case of `CC(C)CN(C1CCS(=O)(=O)C1)S(=O)(=O)c1ccc(Cl)cc1` (configuration not stated), the outcome is reported as “inactive”.
In the case of `Clc1ccc2nc(CSc3ccc4ccccc4c3)cn2c1`, the outcome is reported as “inactive”.
For `c1ccc(OCc2nc(-c3ccccn3)n[nH]2)cc1`, the outcome was “inactive”.
In the case of `Clc1ccc(C=Nc2ccc3c(c2)OCO3)c(Cl)c1`, the outcome is reported as “inactive”.
With `O=S(=O)(Nc1cc(S(=O)(=O)N2CCOCC2)ccc1N1CCCC1)c1cccs1` the outcome was “inactive”.
With `NC=C(S(=O)(=O)c1ccc(Cl)cc1)S(=O)(=O)c1ccc(Cl)cc1` the outcome was “inactive”.
In the case of `O=c1oc2cc(O)c(Cl)cc2c2c1CCCC2`, the outcome is reported as “inactive”.
With `O=c1c2c3c(sc2[nH]c(=S)n1C1CCCC1)CCC3` the outcome was “inactive”.
With `Clc1ccc2nc(N/N=C/c3cccc4nccnc34)nc(-c3ccccc3)c2c1` the outcome was “inactive [setting not given]”.
With `CC(C)N(CCNS(=O)(=O)c1ccccc1)C(C)C` the outcome was “inactive”.
In the case of `Clc1ccc(Cl)c(-c2ccc(-c3ncc(-c4cccs4)o3)o2)c1`, the outcome is reported as “inactive”.
For `O=[N+]([O-])c1c(Sc2nnnn2-c2ccccc2)nc2sccn12`, the outcome was “inactive”.
For `CC1CNC(=O)NC1=O` (configuration not stated), the outcome was “inactive”.
In the case of `O=[N+]([O-])c1ccc(NC(=S)N=C2c3ccccc3CN2c2ccc(Cl)cc2)cc1`, the outcome is reported as “inactive”.
With `Nc1nnc(SCC(=O)O)s1` the outcome was “inactive”.
For `O=C(Nc1ccccc1)Nc1ccc(Cl)c(Cl)c1`, the outcome was “active”.
For `O=C(OCc1cc([N+](=O)[O-])cc2c1OCOC2)C1CCC1`, the outcome was “inactive”.
For `O=C1NC(c2ccc3ncccc3c2)C(C(=O)c2cccnc2)C(O)(C(F)(F)F)N1` (configuration not stated), the outcome was “inactive”.
In the case of `O=[N+]([O-])c1ccc(-c2c[n+](=O)c3c(n2[O-])CCCCC3)cc1`, the outcome is reported as “inactive”.
For `S=C(NCCc1ccccc1)N/N=C1\CC2CC=CC12` (configuration not stated), the outcome was “inactive [setting not given]”.
In the case of `CC1CCC2(CC1)NC(=O)N(CC1CC1(Cl)Cl)C2=O` (configuration not stated), the outcome is reported as “inactive”.
For `Cn1c(C(F)(F)F)nn(CN2CCN(c3cccc(C(F)(F)F)c3)CC2)c1=S`, the outcome was “inactive”.
In the case of `Fc1ccc(-c2nnc(-c3nnc(-c4ccc(F)cc4)c(-c4ccccc4)n3)nc2-c2ccccc2)cc1`, the outcome is reported as “inactive”.
In the case of `O=C(O)CCN1C(=O)C2CC=CCC2C1=O` (configuration not stated), the outcome is reported as “inactive”.
In the case of `CCOC(=O)/C=C1\SCC(=O)N1CCSc1nnc(C)s1`, the outcome is reported as “inactive”.
For `Cc1noc(C)c1COc1ncnc2sc3c(c12)CCCC3`, the outcome was “inactive”.
With `O=C(NC1CCCCCCC1)c1ccc(=O)[nH]c1` the outcome was “inactive”.
In the case of `CN(C1CCCCC1)S(=O)(=O)c1ccc2c(c1)OCCCO2`, the outcome is reported as “inactive”.
For `Clc1ccc2c(NN=C3c4ccccc4-c4ccccc43)ccnc2c1`, the outcome was “active”.
In the case of `Cn1nnc2c(=O)[nH]cc([N+](=O)[O-])c21`, the outcome is reported as “inactive”.
With `S=C(Nc1ccc(Cl)c(Cl)c1)NC12CC3CC(CC(C3)C1)C2` the outcome was “inactive”.
In the case of `C=CCN1C(=O)/C(=C/c2c(NC3CC(C)(C)NC(C)(C)C3)nc3ccc(C)cn3c2=O)SC1=S`, the outcome is reported as “inactive”.
With `O=S(=O)(Nc1ncccn1)c1ccc(NC(=S)Nc2cccnc2)cc1` the outcome was “inactive”.
In the case of `c1nc(N2CCN(c3ncnc4sc5c(c34)CCCC5)CC2)c2c3c(sc2n1)CCCC3`, the outcome is reported as “inactive”.
With `C=CCN=c1scc(-c2ccc(OC)cc2)n1/N=C/c1ccc(OC(F)F)cc1` the outcome was “inactive [setting not given]”.
For `Cc1cc(C(=O)C(C)n2cnc3c2c(=O)n(C)c(=O)n3C)c(C)n1Cc1ccco1` (configuration not stated), the outcome was “inactive”.
With `FC(F)Sc1nc(-c2ccc(Br)cc2)nc2ccccc12` the outcome was “inactive”.
With `CCCCn1c(N)c(N(Cc2ccco2)C(=O)Cn2cnnn2)c(=O)[nH]c1=O` the outcome was “inactive”.
For `Cc1cc(C)nc(SCc2cn3c(C)cc(C)nc3n2)n1`, the outcome was “inactive”.
For `Fc1ccc(NC(=S)NNc2ccnc3cc(Cl)ccc23)cc1Cl`, the outcome was “inactive”.
In the case of `FC(F)Oc1ccc(C2Oc3ccccc3C3CC(c4ccccc4)=NN32)cc1` (configuration not stated), the outcome is reported as “inactive”.
With `CCOC(=O)c1c(N)sc2c1CCCS2` the outcome was “inactive”.
For `C(=N\n1c(-c2ccc(-c3ccccc3)cc2)csc1=NCCc1ccccc1)/c1ccccn1`, the outcome was “inactive [setting not given]”.
In the case of `CCCCNC(=S)N(C)/N=C1\C(=O)Nc2ccc([N+](=O)[O-])cc21`, the outcome is reported as “inactive [setting not given]”.
In the case of `CCCN(CC1CC1)Cn1c(=S)sc2ccccc21`, the outcome is reported as “inactive”.
In the case of `C(=N\Nc1nncc2ccccc12)/c1ccc(N2CCOCC2)s1`, the outcome is reported as “inactive [setting not given]”.
For `O=C(CSc1nc2sc3c(c2c(=O)n1C1CCCC1)CCCC3)N1CCCC1`, the outcome was “inactive”.
For `Fc1ccc(NC(=S)Nc2ccc(SC(F)F)cc2)cc1Cl`, the outcome was “active”.
For `O=S(=O)(Oc1cccc2cccnc12)c1ccc2ccccc2c1`, the outcome was “inactive”.
In the case of `COc1ccc(C2=CC(c3ccc(OC)c(OC)c3)n3ncnc3N2)cc1OC` (configuration not stated), the outcome is reported as “inactive”.
For `CCNC(=S)N1CCN(S(=O)(=O)c2ccc(Cl)s2)CC1`, the outcome was “inactive”.
In the case of `c1ccc(C2=NNC(c3ccccc3)C2)cc1` (configuration not stated), the outcome is reported as “inactive”.
With `O=C1Nc2ccc([N+](=O)[O-])cc2/C1=N/n1cnnc1` the outcome was “inactive [setting not given]”.
In the case of `O=C(CSc1nc2ccccc2nc1SCC(=O)c1cc2ccccc2o1)c1cc2ccccc2o1`, the outcome is reported as “inactive”.
For `C=CCNS(=O)(=O)c1ccc2c(c1)OCCO2`, the outcome was “inactive”.
With `Cc1nc(SCC(=O)N2CCNC2=O)n(CC(C)C)c1C` the outcome was “inactive”.
For `Cc1ccc(-c2csc3nc(CSc4nnnn4C)[nH]c(=O)c23)s1`, the outcome was “inactive”.
With `CN(C)C(=O)CN(C)C(=O)CN1C(=O)NC2(CCCCCC2)C1=O` the outcome was “inactive”.
With `Cc1ccc(C)c(C2C3=C(CC(C)(C)CC3=O)Nc3nc(-c4cccnc4)nn32)c1` (configuration not stated) the outcome was “inactive”.
With `O=c1oc2ccccc2c(O)c1C=Nc1ccccc1Br` the outcome was “inactive”.
In the case of `O=C1NNS(=O)(=O)c2ccccc21`, the outcome is reported as “inactive”.
With `NC(CSC12CC3CC(CC(C3)C1)C2)C(=O)O` (configuration not stated) the outcome was “inactive”.
For `COC(=O)CNC(=O)c1ccc([N+](=O)[O-])o1`, the outcome was “inactive”.
With `O=S(=O)(c1ccc(Cl)c(N=C2SCCN2C2CCCCC2)c1)N1CCOCC1` the outcome was “inactive”.
